{"source": "paper PMC12864922", "about": "“TDP-43 directly inhibits mRNA accumulation in neurites through modulation of mRNA stability”", "binders": {"B1": {"name": "ENSMUSG00000031028.589|Tub (ssRNA)", "RNA": "GGGAGUUCUACAGUCCGACGAUCGCUUCGAUAUCCGCAUGCUAUUUCUUUCAGUUUAUGGCCACCUGCCCAAAUUGACUUCCAGCUUACAAUCUUCUGUCAUUUCAAGAUCGUAAGAAGUACUGGGAUGGGUUUGAGUUUUCAGCACAGAGGCGAGUUGAUCUAGGAGCAUACAACUGUACUGAGCAGCUAGAGCAUUUGAGCAACCCAUGUAAUCUUUGUGUUUCCCUCCCUGUAAGAAGGCCUGUCAGAGCUUGCUGUAGGAGUUAGGGUAAAUGAAAGUUAGUCCUGGCUCUCAUCACCACUCUUGCGGUCGCACUAGUGUGGAAUUCUCGGGUGUCAAGG"}, "B2": {"name": "ENSMUSG00000004113.44|Cacna1b (ssRNA)", "RNA": "GGGAGUUCUACAGUCCGACGAUCGCUUCGAUAUCCGCAUGCUAUCCGCCGUGUACCCAAUGGCUAUCACUGCACUUUGGGACUCAGCACUGGCGUCCGGGCGCGGCACAGCUACCACCACCCCGAUCAGGACCACUGGUGCUAGCUGCACCACGACCACCCAUGUACCAGCUCCAUGGGUGAGGGUUCCAGUUGAUGAGUUUUAUCAUCCGCUCUGGGCUGUGGGGUCACAGCCCUGGGAGGAGGGCCCUCACAUCUCGGCCUCUGUGGUGGAGGCUCCUGCUUCCCUCCCUCCCUCCCUUUUCUCUUGCGGUCGCACUAGUGUGGAAUUCUCGGGUGUCAAGG"}, "B3": {"name": "ENSMUSG00000031028.188|Tub (ssRNA)", "RNA": "GGGAGUUCUACAGUCCGACGAUCGCUUCGAUAUCCGCAUGCUAUUAAUGGCAGAGUUGAGAACCUCAAAUUCUUUUGUUCCUACUGUUGCCCAGAAACUAGACUCUCUGACCUGCUAGGGUCUAUUCUGCAUGUCCUUUCUCUUCCCAGUUCCAGAGAUGAAACCCCUCCGAGUUAAUGUAUAAGGUUGGAAACCUUUCAGUAGGGAAUCAGGCAGUUCCCUGUUGAAAGUUGUCUGAGUUUUUGCACACCAUUCUGAUCUGAUGUGGCCUGUGCCUGGCUCCUCUAUGAGGACUUCGAGCUGCUCUUGCGGUCGCACUAGUGUGGAAUUCUCGGGUGUCAAGG"}, "B4": {"name": "ENSMUSG00000029028.242|Lrrc47 (ssRNA)", "RNA": "GGGAGUUCUACAGUCCGACGAUCGCUUCGAUAUCCGCAUGCUAGUCAGAACUAGUGAAGCUCCAGGCUCCUCGUGGCAGACCCUGGACAACGCUGGUAGCUGUUCUCCAUGAGACACGGCUGCUCACAGGUCCCUUUGAGUGGCUGUGGCAAGUACUCACCUACUAAGUGUUUAGGGUGGAGCUAUCCUGUGCUCACCCUGUCUCCCCCCAGUUCCUGCUGUUCCCUCCAGCCCAGCCCAGCCCAGGUGUGAGAUUCAUUGAGAUUUUUGAAACUGUUUUUACAGAUUCAAGCAGAACGCCUCCUCUUGCGGUCGCACUAGUGUGGAAUUCUCGGGUGUCAAGG"}, "B5": {"name": "ENSMUSG00000058297.76|Spock2 (ssRNA)", "RNA": "GGGAGUUCUACAGUCCGACGAUCGCUUCGAUAUCCGCAUGCUACUGAUCCUGCCCCUCAGCCCAACACCUGGAAUCCCUGCCCUGCCUAAUCAGCCCUACCCCAUCCUGCCUUUCUUCCUUCCUCUUCUGAGGCCAGGGAGAGGGAGGGAGGGCAGGCAGCUGAAAGCUGAGCGUCCUCCCCAAAUUGGGCUGAUUUGAUAUGAAAGCCCCACCACGGUCUUGUGGUGAUGAGGCAGGACCUGUACACACAGCAAGGCUUACUAUCCGUCUCCUGACAUCCGAAGAGCUCGUCGCAGGUGUGUCUCUUGCGGUCGCACUAGUGUGGAAUUCUCGGGUGUCAAGG"}, "B6": {"name": "ENSMUSG00000061578.198|Ksr2 (ssRNA)", "RNA": "GGGAGUUCUACAGUCCGACGAUCGCUUCGAUAUCCGCAUGCUAGGCACAGAGUGAAUGGGAAGGAGAGCCCUGAGGUCACUGGUCCACAUGCCCAAAGCCAUGCCCCCCAGUGAUCAGACCUGACACAAGAGGCAAAGCUGUCCCUAAGCAGAGAAUUAGCAGGGUUAGCCAGACAGCAAAAUCCAUGUAAACAUACAAAACCACCCCCCCUUUUUGAGUGGCCCUAUUGGAUGUACACACUAGGACCAAGCACGGGUCCAAAGCAGGAAGACUGAUUGACAGUAGUCACACUUCUAGAGAGACUCUUGCGGUCGCACUAGUGUGGAAUUCUCGGGUGUCAAGG"}, "B7": {"name": "ENSMUSG00000022095.7|Fam160b2|99:103 (ssRNA)", "RNA": "GGGAGUUCUACAGUCCGACGAUCGCUUCGAUAUCCGCAUGCUAGUCAAGUUUCCCCCACACGGUCCUUACCUGAACUUCUCUCCACCUCCAGAAGGGCAAGUCUGAGCCAGGAGCAUGACGGGUGGGGGAAGAUUCCUGCCACACAACUUCUGCCCACGGGCAGUCUCCUGCCUGGCCAUGCUGCCACUCUGUCCUCCAUGCCGGGGACUUCAGCUGCAGGACACCUCACCUGUUGACCCCACGAGCUGAGGUUUCAAGGAGGUGCUGGCUCCUAAGGCAGUGGUAUUCUUGGAGCCUUUUAGCUCUUGCGGUCGCACUAGUGUGGAAUUCUCGGGUGUCAAGG"}, "B8": {"name": "ENSMUSG00000004113.288|Cacna1b (ssRNA)", "RNA": "GGGAGUUCUACAGUCCGACGAUCGCUUCGAUAUCCGCAUGCUAAAAACCCAUGCUCAGGAAGGUGUUCAGUGUGCACAGAUAGCUGGGAGGCCACGAGAGAAAGGUUGCACACAGACAGGCAGGCACUCCUUGGUGUGGUCUCUCUGUUUUGAAACUUCUGAUGACUUCUUGGUGGCUUGUUGUCUUCUACCCCAUGUUUCUCACAGGAUCUGUGUGUGUGUGUGUGUGUGUGUGUGUGUGUGUGUGUGUGUGUGUUAGCAUGUGUGUAUUAGCGUGUGUGAGUGUGUGAGCAUGCACGAGUCCUCUUGCGGUCGCACUAGUGUGGAAUUCUCGGGUGUCAAGG"}, "B9": {"name": "ENSMUSG00000004113.285|Cacna1b (ssRNA)", "RNA": "GGGAGUUCUACAGUCCGACGAUCGCUUCGAUAUCCGCAUGCUAUGGCUGCUUUGCAAAGGGAAAACCCAUGCUCAGGAAGGUGUUCAGUGUGCACAGAUAGCUGGGAGGCCACGAGAGAAAGGUUGCACACAGACAGGCAGGCACUCCUUGGUGUGGUCUCUCUGUUUUGAAACUUCUGAUGACUUCUUGGUGGCUUGUUGUCUUCUACCCCAUGUUUCUCACAGGAUCUGUGUGUGUGUGUGUGUGUGUGUGUGUGUGUGUGUGUGUGUGUGUUAGCAUGUGUGUAUUAGCGUGUGUGAGUGCUCUUGCGGUCGCACUAGUGUGGAAUUCUCGGGUGUCAAGG"}, "B10": {"name": "ENSMUSG00000004113.284|Cacna1b (ssRNA)", "RNA": "GGGAGUUCUACAGUCCGACGAUCGCUUCGAUAUCCGCAUGCUAACCUCAUGGCUGCUUUGCAAAGGGAAAACCCAUGCUCAGGAAGGUGUUCAGUGUGCACAGAUAGCUGGGAGGCCACGAGAGAAAGGUUGCACACAGACAGGCAGGCACUCCUUGGUGUGGUCUCUCUGUUUUGAAACUUCUGAUGACUUCUUGGUGGCUUGUUGUCUUCUACCCCAUGUUUCUCACAGGAUCUGUGUGUGUGUGUGUGUGUGUGUGUGUGUGUGUGUGUGUGUGUGUUAGCAUGUGUGUAUUAGCGUGUGCUCUUGCGGUCGCACUAGUGUGGAAUUCUCGGGUGUCAAGG"}, "B11": {"name": "ENSMUSG00000004113.287|Cacna1b (ssRNA)", "RNA": "GGGAGUUCUACAGUCCGACGAUCGCUUCGAUAUCCGCAUGCUAAAAGGGAAAACCCAUGCUCAGGAAGGUGUUCAGUGUGCACAGAUAGCUGGGAGGCCACGAGAGAAAGGUUGCACACAGACAGGCAGGCACUCCUUGGUGUGGUCUCUCUGUUUUGAAACUUCUGAUGACUUCUUGGUGGCUUGUUGUCUUCUACCCCAUGUUUCUCACAGGAUCUGUGUGUGUGUGUGUGUGUGUGUGUGUGUGUGUGUGUGUGUGUGUUAGCAUGUGUGUAUUAGCGUGUGUGAGUGUGUGAGCAUGCACUCUUGCGGUCGCACUAGUGUGGAAUUCUCGGGUGUCAAGG"}, "B12": {"name": "ENSMUSG00000004113.286|Cacna1b (ssRNA)", "RNA": "GGGAGUUCUACAGUCCGACGAUCGCUUCGAUAUCCGCAUGCUACUUUGCAAAGGGAAAACCCAUGCUCAGGAAGGUGUUCAGUGUGCACAGAUAGCUGGGAGGCCACGAGAGAAAGGUUGCACACAGACAGGCAGGCACUCCUUGGUGUGGUCUCUCUGUUUUGAAACUUCUGAUGACUUCUUGGUGGCUUGUUGUCUUCUACCCCAUGUUUCUCACAGGAUCUGUGUGUGUGUGUGUGUGUGUGUGUGUGUGUGUGUGUGUGUGUGUUAGCAUGUGUGUAUUAGCGUGUGUGAGUGUGUGAGCUCUUGCGGUCGCACUAGUGUGGAAUUCUCGGGUGUCAAGG"}, "B13": {"name": "ENSMUSG00000004113.289|Cacna1b (ssRNA)", "RNA": "GGGAGUUCUACAGUCCGACGAUCGCUUCGAUAUCCGCAUGCUACAUGCUCAGGAAGGUGUUCAGUGUGCACAGAUAGCUGGGAGGCCACGAGAGAAAGGUUGCACACAGACAGGCAGGCACUCCUUGGUGUGGUCUCUCUGUUUUGAAACUUCUGAUGACUUCUUGGUGGCUUGUUGUCUUCUACCCCAUGUUUCUCACAGGAUCUGUGUGUGUGUGUGUGUGUGUGUGUGUGUGUGUGUGUGUGUGUGUUAGCAUGUGUGUAUUAGCGUGUGUGAGUGUGUGAGCAUGCACGAGUCAUAGGACUCUUGCGGUCGCACUAGUGUGGAAUUCUCGGGUGUCAAGG"}}, "note": "Over roughly 9,900 sequences, “r (bound/input frequency ratio)” has its median near 0.7; the highest 2% begin near 6.5. The entries come from a sample that favours the highest values as a whole."}
{"biological_target": "TDP-43 (Homo sapiens, UniProt Q13148 1-414)", "sequence (Q13148 whole entry)": "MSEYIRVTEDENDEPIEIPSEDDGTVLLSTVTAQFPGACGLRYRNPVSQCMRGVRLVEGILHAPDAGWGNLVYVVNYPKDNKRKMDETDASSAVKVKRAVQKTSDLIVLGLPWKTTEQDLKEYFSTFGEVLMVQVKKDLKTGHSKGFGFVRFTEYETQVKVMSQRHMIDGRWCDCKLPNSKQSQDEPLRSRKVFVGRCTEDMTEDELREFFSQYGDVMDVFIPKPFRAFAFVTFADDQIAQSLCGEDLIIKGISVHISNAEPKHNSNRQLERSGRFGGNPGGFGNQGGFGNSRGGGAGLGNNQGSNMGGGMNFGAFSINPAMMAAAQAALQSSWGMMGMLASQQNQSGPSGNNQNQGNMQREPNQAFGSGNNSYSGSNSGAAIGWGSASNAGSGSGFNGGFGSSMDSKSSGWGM", "experiment": "RNA Bind-n-Seq with designed 260-mer pool; 25 mM Tris-HCl, 150 mM KCl, 3 mM MgCl2, BSA (printed 500 mg/mL), 20 units/mL SUPERase IN; pH not stated; 500 nM RNA pool, 1 h, 4 C; TDP-43 5, 50, 500 nM; high values mean tight binding", "settings": "protein: recombinant; tags: SBP (GST cleaved off with PreScission; pGEX-GST-SBP)", "outline": "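Streptavidin beads captured recombinant SBP-tagged TDP-43 at 5, 50 or 500 nM, and the beads were incubated for 1 h at 4 °C with 500 nM of an in vitro-transcribed pool of 260-nt 3′ UTR oligos in 25 mM Tris-HCl, 150 mM KCl, 3 mM MgCl2, BSA and SUPERase IN. After washing, bound RNA was eluted with biotin, reverse transcribed, PCR-amplified and sequenced. Binding is reported as R, the mapped-read-normalized abundance of each oligo in the bound sample divided by its abundance in the input. Two independent protein batches served as duplicates.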"}
{"binder": "B1", "binding signal": "0.299 R (bound/input frequency ratio)"}
{"binder": "B2", "binding signal": "0.443 R (bound/input frequency ratio)"}
{"binder": "B3", "binding signal": "1.12 R (bound/input frequency ratio)"}
{"binder": "B4", "binding signal": "0.479 R (bound/input frequency ratio)"}
{"binder": "B5", "binding signal": "0.827 R (bound/input frequency ratio)"}
{"binder": "B6", "binding signal": "1.41 R (bound/input frequency ratio)"}
{"binder": "B7", "binding signal": "0.238 R (bound/input frequency ratio)"}
{"binder": "B8", "binding signal": "7.06 R (bound/input frequency ratio)"}
{"binder": "B9", "binding signal": "7.91 R (bound/input frequency ratio)"}
{"binder": "B10", "binding signal": "6.3 R (bound/input frequency ratio)"}
{"binder": "B11", "binding signal": "5.32 R (bound/input frequency ratio)"}
{"binder": "B12", "binding signal": "6.11 R (bound/input frequency ratio)"}
{"binder": "B13", "binding signal": "5.06 R (bound/input frequency ratio)"}
